Screening results deposited in PubChem by National Center for Advancing Translational Sciences (NCATS).
Compounds with a hit are over-represented: about 7.5% of the library has one in this group of screens.
FLuc counter – qHTS profiling assay for firefly luciferase inhibitor/activator using purifed enzyme and Km concentrations of substrates (counterscreen for miR-21 project) | 360,000 compounds, 6.9% hits | purified FLuc, Km substrates, luminescence inhibition | Potency, µM (top dose mostly 57.5 µM), for inactives: at the highest dose activity change, negative = inhibition, hits mostly inhibitors | Luciferin 4-monooxygenase (Photinus pyralis), P08659;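 further: plate controls were vehicle for no effect and reference inhibitor for full effect; nearly all actives have a fitted effect of over 55% in size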
Target sequence (P08659 whole entry, looked up): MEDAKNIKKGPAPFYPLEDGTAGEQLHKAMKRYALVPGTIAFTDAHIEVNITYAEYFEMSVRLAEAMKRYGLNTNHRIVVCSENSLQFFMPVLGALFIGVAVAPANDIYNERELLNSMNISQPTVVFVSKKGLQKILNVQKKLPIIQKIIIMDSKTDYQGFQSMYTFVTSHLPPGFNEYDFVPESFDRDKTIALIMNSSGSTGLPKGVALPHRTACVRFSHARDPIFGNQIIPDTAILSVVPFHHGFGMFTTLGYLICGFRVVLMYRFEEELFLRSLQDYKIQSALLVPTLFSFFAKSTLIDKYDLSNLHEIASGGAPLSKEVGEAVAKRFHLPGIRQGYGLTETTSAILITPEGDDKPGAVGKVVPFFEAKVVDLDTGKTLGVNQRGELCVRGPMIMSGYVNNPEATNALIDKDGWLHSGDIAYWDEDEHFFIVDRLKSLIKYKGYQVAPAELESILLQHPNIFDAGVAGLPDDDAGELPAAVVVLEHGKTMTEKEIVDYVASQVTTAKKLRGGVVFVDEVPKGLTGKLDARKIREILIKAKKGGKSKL
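Biochemical qHTS of compounds, final roughly 60 µM downward over six points, against 10 nM purified firefly luciferase using Km concentrations of substrates (10 uM D-luciferin, 10 uM ATP) in Tris acetate pH 7.5 buffer; luminescence output.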
NPC1 promoter act – qHTS Assay for NPC1 Promoter Activators; Huh7 NPC1 promoter luciferase reporter, 24 h; Potency, µM (top dose mostly 9.22 µM), without a hit: at the highest dose activation, actives largely listed as activators; 320,000 compounds, 2.4% hits; AID 485313, 2010; further: % of control where 0% means no effect; nearly all actives have a fitted effect of over 60% in size
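Stably transfected Huh7 (NPC1 promoter→luciferase), 1500 cells/well in Opti-MEM + 10% FBS, 2 h settle, then compound 24 h at 37 °C. Luminescence after 10 min with Amplite reagent.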
Rab9 promoter act – qHTS Assay for Rab9 Promoter Activators | Potency, µM (doses to about 9.22 µM), without a hit: at the highest dose activation, negative = inhibition, usual class: activators | Huh7 Rab9 promoter-luciferase reporter, luminescence, 24 h | AID 485297, 2010 | 320,000 compounds, 2.8% hits; further: % of control where 0% means no effect; nearly all actives have a fitted effect of over 60% in size
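Huh7 cells stably carrying Rab9 promoter–luciferase reporter, plated 1500 cells/well, compound added after 2 h and incubated 24 h at 37 °C; luciferase luminescence then read after 10 min with detection reagent.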
SMN2 splice enh – qHTS Assay for Enhancers of SMN2 Splice Variant Expression; HEK293 SMN2-luciferase splicing reporter, luminescence, 30-36 h; Potency, µM (highest dose often 46.1 µM), without a hit: at the top dose activity change, positive = activation, most hits filed as activators; 210,000 compounds, 2.8% hits; AID 1458, 2008; further: % of control where 0% means no effect; nearly all actives have a fitted effect of over 55% in size
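qHTS luciferase splicing reporter: luminescence rises when SMN2 exon 7 is included in transfected HEK293 cells. Compound exposure lasted 30-36 h at 37C, with 4.5 mM final sodium butyrate as control, followed by a ONE-Glo read.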
ELG1 genotoxic – qHTS screen for small molecules that induce genotoxicity in human embryonic kidney (HEK293T) cells expressing luciferase-tagged ELG1 | HEK293T ELG1-luciferase reporter, luminescence, 16 h | Potency, µM (top dose mostly 46 µM), without a hit: at the highest dose activity change, positive = activation, most hits filed as activators | 330,000 compounds, 1.3% hits; further: % of control where 0% means no effect; nearly all actives have a fitted effect of over 60% in size
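Reporter readout depends on ELG1 protein level, which increases with genetic stress. After 16 hr compound exposure at 37 °C, luciferase activity was quantified using ONE-Glo.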
Starred values were filed as active, the others as inactive; ? = inconclusive; / = no result shown. The call rests on the fitted dose curve; in most records, active means well fitted curve in the direction sought with a large enough effect; inconclusive means small, poorly fitted or top-dose-only effect, or another doubt; inactive means no such curve, though single readings can be large; an effect the other way counts as inactive or inconclusive. Potency means the concentration at half of the fitted maximal effect.

SMILES | FLuc counter | NPC1 promoter act | Rab9 promoter act | SMN2 splice enh | ELG1 genotoxic
Cc1cc(NC(=O)c2ccc3c(c2)OCCO3)ccc1NC(=O)c1cc2ccccc2o1 | 2.7µM* | 15% | 17% | -32% | -13%
O=C(Nc1ccc2c(c1)OCO2)c1ccc(Cl)c(S(=O)(=O)N2CCOCC2)c1 | ? | -2% | 18% | / | -12%
Cc1nn(-c2ccccc2)c(C)c1/C=C1\C(=O)N(C)C(=S)N1C | -1% | -9% | -4% | 4% | 7%
Clc1ccccc1-c1nnc(CNC2CC2)o1 | -2% | -3% | 9% | -3% | 4%
CC1CCc2c(C(=O)Nc3ccccn3)csc2C1 (configuration not stated) | 2.1µM* | 3.5µM* | 3.2µM* | / | ?
O=C(NCc1ccco1)c1cc2cc(Br)ccc2o1 | 17µM* | 22% | ? | / | 10%
COc1ccc(NC(=O)Cc2coc3cc(C)c(C(C)C)cc23)cc1S(=O)(=O)N1CCOCC1 | ? | -1% | -14% | -70% | 1%
Cc1cc(NC(=O)c2cc(-c3ccc(C)c(C)c3)nc3ccccc23)no1 | 4.8µM* | 1% | -1% | 5% | -9%
Nc1cc(S(=O)(=O)N2CCOCC2)ccc1N1CCCCC1 | / | / | / | / | 1%
COc1ccc(-c2cc(C(=O)Nc3ccc(S(=O)(=O)Nc4onc(C)c4C)cc3)c3ccccc3n2)cc1 | 9.5µM* | 2% | -3% | / | 2%
O=C(c1cn(-c2ccccc2)nc1-c1ccc(F)cc1)N1CCOCC1 | ? | 3% | 6% | -2% | 2%
COC1CCC(C(=O)c2ccc3nc4c(cc3c2)CCCO4)CC1 (configuration not stated) | / | / | / | 13µM* | /
CCCCn1c(N)c(N(CC(C)C)C(=O)CC2OC(=O)c3ccccc32)c(=O)[nH]c1=O (configuration not stated) | 2% | -2% | -1% | / | 3%
O/N=C1\CC/C(=N\O)c2nn(-c3ccccc3Cl)nc21 | 3% | -4% | -2% | -9% | -4%
O=C(c1ccc(-c2ccc([N+](=O)[O-])cc2)o1)N1CCCC(C(F)(F)F)C1 (configuration not stated) | 1% | 15% | -2% | / | 0%
CCOC(=O)c1sc(-c2ccc(Cl)cc2Cl)nc1O | 17µM* | -5% | -1% | / | 2%
COc1ccc(NC(=O)CSCc2cc(=O)c3cc(C)ccc3[nH]2)cc1 | 1% | / | / | / | /
Clc1ccc(Nc2nc(C3CC3)cs2)cc1 | 7.6µM* | 3.2µM* | 1.6µM* | 11µM* | 6.5µM*
O=C(Nc1cccc(Br)c1)Nc1nc2c(s1)CCCCCC2 | 11µM* | / | / | / | /
O=[N+]([O-])c1ccccc1OCCOc1ccccc1[N+](=O)[O-] | -8% | 3.5µM* | 2µM* | / | 11%
C=C(CCC(=O)c1ccccc1)C(=O)c1ccccc1 | 17µM* | -4% | -8% | -20% | -16%
CCOc1ccccc1-n1nnnc1SCc1nc2ccccc2s1 | 13µM* | 14% | 17% | -28% | -4%
CC(C)c1ccc(OCC(=O)NNC(=O)c2cnccn2)cc1 | -21% | -7% | -5% | / | 1%
N#Cc1nc(-c2ccc(OCc3ccccc3)cc2)oc1NCc1cccnc1 | ? | 0% | 1% | -27% | -16%
O=C(Nc1ccc2c(c1)CCC2)Nc1ccccc1Cl | 1.5µM* | 1.4µM* | 1.8µM* | / | 2.3µM*
SMILES | FLuc counter | NPC1 promoter act | Rab9 promoter act | SMN2 splice enh | ELG1 genotoxic
Cc1nnc(SCc2ccc(C(=O)O)cc2)s1 | 2% | -1% | 18% | -8% | -1%
Cc1ccc(-c2nc3ccccc3o2)cc1NC(=S)NC(=O)/C=C/c1ccco1 | ? | -17% | -1% | -12% | 4%
CCN(CC)S(=O)(=O)c1ccc(NC(=O)[C@H](CSCc2ccccc2)N2Cc3ccccc3C2=O)cc1 | 5% | / | / | 4.5µM* | /
O=C(CCN1C(=O)/C(=C/c2ccccc2Cl)SC1=S)Nc1cccnc1 | ? | 0% | 2% | / | 0%
CC1Cc2ccccc2N1C(=O)COc1ccc2c(c1)OCO2 (configuration not stated) | 17µM* | 3.2µM* | ? | ? | ?
O=C(NNC(=O)c1ccc(Cl)cc1Cl)c1csc(-c2cccnc2)n1 | 5.4µM* | 25% | 17% | / | 3%
CCN(CC)S(=O)(=O)c1cccc(C(=O)N/N=C/c2ccccn2)c1 | ? | -4% | 1% | 3% | 0%
